Dicer inh: human Dicer pre-microRNA cleavage inhibition; AID 1347074; z-score at 25 µM; actives 6% (n = 47,000); cat-ELCCA pre-miR-21 Dicer processing, chemiluminescence; active compounds read high; in the data active means z-score above about 3, passing the limit was not always enough;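 further: higher signal means more uncleaved substrate so more Dicer inhibition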
Large screens that a line does not name were inactive. The entries come from a sample that favours hits as a whole.

COc1ccc(-c2cc3nccc(-c4cc(Cl)ccc4O)n3n2)cc1	none
O=C(NC(=O)c1ccccc1Cl)c1ccccc1O	none
COc1ccc2c(c1)CCCN2C(=O)c1c(F)cccc1F	none
COC(=O)C1=C(C)NC(C)=C(C(=O)OC)C1c1ccccc1[N+](=O)[O-]	Dicer inh 11
CC1(C)CC(=O)C2=C(C1)Nc1[nH]c(=O)[nH]c(=O)c1C2c1ccc2c(c1)OCO2 (stereo not drawn)	none
Cc1c(NC(=O)c2cc3ccccc3c(=O)s2)c(=O)n(-c2ccccc2)n1C	none
Cn1nccc1NC(=O)CCCC(=O)O	none
Cn1ccnc1SCC(=O)Nc1nc(-c2ccc(Cl)cc2)cs1	none
CCOC(=O)C1=C(O)CCN(C)C1	Dicer inh 14
c1coc(CNc2nc3ccccc3n2CCN2CCCCC2)c1	Dicer inh 6.1
CC1(C)Cc2c(c(N3CCOCC3)nc3sc4c(=O)n(-c5ccc(Cl)cc5)cnc4c23)CO1	none
CCOC(=O)CCC(=O)c1c(C)oc2ccc(OC)cc12	Dicer inh 3.1
CCc1ccccc1NCN1C(=O)c2ccccc2C1=O	Dicer inh 3.4
O=C(O)/C=C/C(=O)NCc1ccc(F)cc1	none
O=C(O)CCC(Nc1ncnc2ccccc12)C(=O)O (stereo not drawn)	none
O=C(O)c1nccnc1C(=O)NCc1csc2ccccc12	none
CCOC(=O)CSc1nc(-c2ccc(F)cc2)cc(C(F)(F)F)c1C#N	Dicer inh 3.2
COc1ccc(/C=C/c2nn3c(COc4ccccc4)nnc3s2)cc1	none
Cc1ccnc(Nc2nc(-c3c(C)nc4ccccn34)cs2)c1	Dicer inh 3.09
CCn1c(SCC(=O)c2c[nH]c3ccccc23)nnc1-c1cccs1	none
FC(F)(F)c1cc(-c2cccc(Br)c2)nc2ncnn12	Dicer inh 3.9
CCOC(=O)c1nsc(/C(C)=N/Nc2ccccc2)c1N	none
Fc1ccc(NC(=S)NC2CC3CC2C2C=CCC32)cc1 (stereo not drawn)	none
CCOc1ccc(-c2nc(-c3ccc(-c4ccc(OC)cc4)nc3OC)no2)cc1	none
O=C(CSc1nc2ccccc2nc1N1CCOCC1)NC1CC1	none
CCN(CCS(=O)(=O)c1ccc(C)cc1)C(=O)Nc1ccc(Cl)cc1	none
O=C(CSc1ncn[nH]1)c1ccc(O)cc1O	none
COc1ccccc1Oc1coc2cc(O)ccc2c1=O	none
Cc1ccccc1CO/N=C\c1[nH]ncc1Br	none
N#CC(C(=O)c1ccccc1Cl)=C1SCCCS1	none
O=C(CSc1nc2ccccc2s1)N1CCOCC1	none
Cc1nn2c3c(cnc2c1-c1ccc(F)cc1)C(=O)CC(c1ccco1)C3 (stereo not drawn)	none
O=C(c1ccc(Cl)cc1)n1cc(-c2ccccc2)c(C(F)(F)F)n1	none
C=C(c1ccccc1)c1ccc(OC)cc1	none
COC(=O)C1CCC(NC(C)=O)C(C(=O)OC)C1 (stereo not drawn)	none
CCn1c(SCC(=O)c2c[nH]c3ccccc23)nnc1-c1ccco1	Dicer inh 3.41
O=C(COc1ccccc1Br)Nc1ccc2c(c1)OCO2	none
CC1CN(C(=O)NC(=O)c2ccc(F)c(Cl)c2)CC(C)O1 (stereo not drawn)	none
CC1CCN(Cc2nc3c(c(=O)n(C)c(=O)n3C)n2CCN2CCOCC2)CC1	none
Cc1c(N=Cc2ccc(-c3ccc([N+](=O)[O-])cc3)o2)c(=O)n(-c2ccccc2)n1C	none
Cc1ccc(N2C(=O)CSC2c2ccc(Cl)cc2)cc1 (stereo not drawn)	none
Clc1ccc(Nc2nnns2)cc1	none
CC(C)OC(=S)Nc1cccc(Cl)c1	none
Cc1ccc2c(c1)NC(c1ccccc1)C1=C(CC(C)(C)CC1=O)N2 (stereo not drawn)	none
N#Cc1c(-c2cccnc2)[nH]c(=S)[nH]c1=O	none
CCCCC(=O)N(c1ccc2oc(=O)sc2c1)S(=O)(=O)c1ccc(C(=O)O)cc1	none
CC(C)c1nnc(NC(=O)Cn2cnc3c2c(=O)n(C)c(=O)n3C)s1	none
CC1(C)CC(=O)c2sc(NC(=O)CSc3nc(-c4ccccc4)c(C#N)c(=O)[nH]3)nc2C1	Dicer inh 4.1
CCOC(=O)c1cnc(Nc2nc(-c3ccccc3)c3ccccc3n2)nc1C	none
CC(=O)NNc1ncc(C(F)(F)F)cc1Cl	none
CC1Cc2cc(/C(O)=C3/C(=O)C(=O)N(CCN(C)C)C34C(=O)N(C)c3ccccc34)ccc2O1 (stereo not drawn)	Dicer inh 4.4
Cc1cc(=O)[nH]c(NCc2ccccc2)n1	none
COc1ccc(C2CC(=O)C3=C(C2)Nc2ccccc2NC3c2ccccc2OC(C)C)cc1OC (stereo not drawn)	none
CCOC(=O)c1c(C)n(C)c2c1cc(O)c1occ(C)c12	none
Cc1ccc(S(=O)(=O)Nc2ccc(-c3cn4cccc(C)c4n3)cc2)cc1C	Dicer inh 8.6
O=c1oc(-c2ccccc2Cl)nn1-c1ncccc1C(F)(F)F	none
CC1(C)Cc2cc3c(cc2C(SCc2ccccc2)=N1)OCCO3	none
COc1cc(/C=N/NC(=O)c2ccccc2N)cc(OC)c1OC	Dicer inh 3.33
Cc1ccc(-c2oc3ccc(C)cc3c(=O)c2O)cc1	none
O=S(=O)(c1ccccc1)c1ccc(S(=O)(=O)N2CCOCC2)s1	none
N#Cc1c(C(F)(F)F)cc(-c2ccccc2)nc1SCC(N)=O	none
COCCCN1CN=C(SCc2cccc(C#N)c2)NC1	none
CC1=C(C(=O)OCCc2ccccc2)C(c2coc3ccc(C)cc3c2=O)C2=C(CC(C)(C)CC2=O)N1 (stereo not drawn)	none
Cc1ccnc(NC(c2ccccc2F)c2ccc3cccnc3c2O)c1 (stereo not drawn)	none
O=C(COc1ccc2oc3c(c2c1)CCCC3)Nc1cccc(Br)c1	none
Cc1nc2ccccn2c1-c1ccnc(SCC(=O)Nc2ccc(F)cc2)n1	none
CSc1ccc(C2Nc3ccc(C)cc3-c3cc(C)nn32)cc1 (stereo not drawn)	none
O=C(Oc1ccc2c(=O)ccoc2c1)c1ccc(Cl)cc1Cl	none
CCCC(=O)NNc1ncc(C(=O)OCC)c(C(F)(F)F)n1	none
CC(=O)Nc1sc2c(c1C(=O)O)CC(C)(C)OC2	none
COc1ccc(C2CC(=O)C3=C(C2)NC(C)=C(C#N)C3c2ccc(F)cc2)cc1 (stereo not drawn)	Dicer inh 4.5
O=C(O)CSCC(=O)Nc1ccccn1	none
COc1ccc(-n2nc(C#N)c(=O)[nH]c2=O)cc1	none
CCOC(=O)[C@@H](NS(=O)(=O)c1cc(Cl)ccc1OC)C(C)C	none
Cn1c(=O)c2c(nc(Sc3nnc(N)s3)n2C)n(C)c1=O	Dicer inh 3.1
Oc1ccc(N2Cc3ccccc3C2)cc1	none
O=C(O)/C=C\C(=O)NCc1csc2ccccc12	Dicer inh 5.3
CC(C)(C)C(=O)CSC1=CC(=O)CC(c2ccccc2)S1 (stereo not drawn)	none
C=CCOC(=O)c1sc(N2C(=O)c3oc4ccc(C)cc4c(=O)c3C2c2cccc(O)c2)nc1C (stereo not drawn)	none
CC(C)NC(=O)n1ncc(S(=O)(=O)c2ccc(Cl)cc2)c1-c1ccc(Cl)cc1	none
CCOC(=O)c1c(C)n(C)c2cc(-c3ccc(C)cc3)c(O)cc12	none
CC1=C(C(=O)OC(C)C)C(c2cccc(C)c2)n2c(nc3ccccc32)N1 (stereo not drawn)	none
CCOC(=O)c1sc(=S)n(C)c1C	none
O=C(Nc1ccccc1)c1cc2ccccc2o1	none
COc1cc(Br)c(/C=C(\C#N)C(=O)O)cc1OC	none
O=c1oc(-c2ccc(Cl)cc2)nc2ccccc12	none
O=C(Nc1ccc(-c2nc3ccccc3o2)c(O)c1)c1ccc([N+](=O)[O-])o1	none
Cc1nn2c(c1-c1ccccc1)N=C(c1ccco1)CC2c1ccco1 (stereo not drawn)	Dicer inh 3.3
COc1ccccc1-n1c(C)c(C(=O)O)c2cc(OC)c3ccccc3c21	Dicer inh 4.6
Clc1ccccc1/C=N/Nc1nc(-c2ccccc2)cs1	none
Cc1ccc2oc(C(=O)O)cc(=O)c2c1	none

Assay outcomes deposited in PubChem by Center for Chemical Genomics, University of Michigan.
